The whole screen tested about 52,000 compounds, of which about 4,300 (8.3%) were called active. What follows is part of a selection rich in actives, with near analogues and random picks from the rest. Unmarked numbers belong to inactive results. Rule as the data show it: active = survival mostly below about 52% (no sharp cut-off); inactive = mostly above about 56%.
tested on: DeltatarO mutant; assay: S. aureus survival, RN4220 and DeltatarO strains – OD600, teichoic acid synthesis inhibitors, primary screen (AID 463173); conditions: S. aureus RN4220 wild type/DeltatarO growth, OD600, 18 h, stronger effect = lower value, screened at 18.75 µg/mL (by protocol)

Row | Structure (SMILES) | survival
1 | CCOc1ccccc1NC(=O)Cn1c(=O)ccc2cc(S(=O)(=O)N3CCC(C)CC3)ccc21 | 55%
2 | CCCCCCSc1nc(N)c2c3c(sc2n1)CCCC3C (stereo unspecified) | -7% (active)
3 | COc1cccc(CNC(=O)CCS(=O)(=O)c2ccc3c(c2)CC(C)N3C(=O)C2CC2)c1 (stereo unspecified) | 20% (active)
4 | Cc1ccc(-c2cn3c(n2)sc2cc(C(=O)NCCCN4CCCCCC4)ccc23)cc1 | -4% (active)
5 | Cc1ccc(Cn2c(=O)n(CC3CCC(C(=O)N4CCOCC4)CC3)c(=O)c3sccc32)cc1 (stereo unspecified) | 75%
6 | CCC(C(=O)Nc1cccc(C#N)c1)n1nc(-c2ccccc2)ccc1=O (stereo unspecified) | 40% (active)
7 | COc1ccccc1N1CCN(S(=O)(=O)c2ccc(-c3cnc(C4CC4)o3)cc2)CC1 | 113%
8 | CCOc1ccc(OCC)c(NC(=O)c2cc(-c3cccs3)nc3ccccc23)c1 | 85%
9 | Nc1no[n+]([O-])c1C(=O)NCCO | 65%
10 | COC(=O)c1ccc(NC(=O)CSc2nc3cc4ccccc4cc3[nH]2)cc1 | 65%
11 | CCOC(=O)c1cc2c(=O)n3ccccc3nc2n(CC(C)C)c1=NC(=O)c1c(-c2c(F)cccc2Cl)noc1C | 165%
12 | COc1cccc(CNC(=O)CCc2c(C)nn(-c3ccc(N4CCOCC4)nn3)c2C)c1 | 100%
13 | CCN1CCN(C(=O)c2cnn(-c3ccc(F)cc3)c2-n2cccc2)CC1 | 135%
14 | CCCCOc1ccccc1Cn1c(=O)sc2ccccc21 | -2% (active)
15 | CN(C(=O)c1cc2nc(-c3ccco3)cc(C(F)(F)F)n2n1)C12CC3CC(CC(C3)C1)C2 | 110%
16 | COc1ccc2c(c1)Cc1sc(NC(=O)c3ccc(Cl)cc3)nc1-2 | 80%
17 | Cc1ccc(NC(=O)CSc2nnc(-c3ccc([N+](=O)[O-])cc3)o2)c(C)c1 | 73%
18 | Cc1cc(=O)c2cc(C(=O)Nc3ccccc3C)ccc2[nH]1 | 84%
19 | COc1cccc(CNc2ccc3c(c2)ncn3C)c1OC | 122%
20 | Cc1ccc(CNC(=O)C2CCC(CNS(=O)(=O)c3ccc4c(c3)CCCC(=O)N4)CC2)cc1 (stereo unspecified) | 79%
21 | CC(C)(C)c1ccc(-c2nc(SCC(=O)Nc3ccc(Cl)cc3)[nH]c(=O)c2C#N)cc1 | -2% (active)
22 | O=C(O)COc1ccccc1C1Nc2ccccc2-c2nnc(SCc3ccc(Cl)cc3)nc2O1 (stereo unspecified) | 66%

Row | Structure (SMILES) | survival
23 | CCOc1ccc(-c2cc3nc(C4CCN(C(=O)OC(C)(C)C)CC4)c(C(=O)Nc4cccc(C(F)(F)F)c4)cn3n2)cc1 | 79%
24 | O=C(NCCC1=CCCCC1)C1CCN(C(=O)N2CCOc3ccc(Cl)cc32)CC1 | 47% (active)
25 | CCc1ccc(NC(=O)CSc2nc(C)cc(COC)c2C#N)cc1 | 84%
26 | COc1ccc2nc(NC(=O)c3nc(SCc4cccc(C)c4)ncc3Cl)sc2c1 | 37% (active)
27 | CCCCNC(=O)c1ccc2c(c1)ncn2-c1cc(OC)ccc1OC | 112%
28 | Cc1ccc(NC(=O)c2ccc(=O)n(CC(=O)Nc3cccc(C)c3)n2)cc1 | 72%
29 | Cc1ccc(CCNC(=O)c2c(C)nn(-c3ccc(F)cc3)c2-n2cccc2)cc1 | 67%
30 | CCOCCCNC(=O)C(c1ccccc1)N(Cc1ccc2c(c1)OCO2)C(=O)c1ccc(NC(C)=O)cc1 (stereo unspecified) | 51%
31 | Cc1ccc(NC(=O)Cn2c(CCC(=O)O)ccc2-c2ccc(Cl)cc2)cc1 | 53%
32 | CC1CCN(Cc2c(O)ccc3c(=O)c(-c4ccc(Cl)cc4)c(C(F)(F)F)oc23)CC1 | 60%
33 | Cc1cc(-c2nc3ncccc3o2)ccc1NC(=O)COc1ccc(C(C)(C)C)cc1 | 32% (active)
34 | Cc1nc2cc(C(=O)O)ccc2n1-c1ccc(C(C)C)cc1 | 68%
35 | CCCn1cc(S(=O)(=O)c2cc(C)ccc2C)c(=O)c2cc(F)c(N3CCN(CC)CC3)cc21 | 80%
36 | CCCc1cc(=O)[nH]c2nnc(SCCC(C)C)n12 | 90%
37 | Cn1c(=O)c2c(nc(NCCc3ccccc3)n2Cc2cccc(Br)c2)n(C)c1=O | 50%
38 | Cc1ccc(C(=O)NCC(c2cccs2)S(=O)(=O)c2cccs2)cc1C (stereo unspecified) | 78%
39 | Cc1ccc(Cl)cc1-n1ncc2c(NCCc3ccccc3)ncnc21 | 60%
40 | COc1cccc(NC(=O)C2CCN(c3ccc(Sc4ccc(C)cc4)nn3)CC2)c1 | 49%
41 | Cc1oc(-c2ccccc2F)nc1CS(=O)(=O)CC(=O)N1CCN(c2ccccc2)CC1 | 77%
42 | COc1cc(C(=O)N2CCC(c3nc4ccccc4s3)CC2)cc(OC)c1OC | 74%
43 | O=C(Nc1ccccc1)NC1(C(=O)NCc2ccc3c(c2)OCO3)CCCCC1 | 6% (active)
44 | Cc1ccc2c(c1)nc(SCC(O)c1ccc(Br)cc1)n2C (stereo unspecified) | 70%

Row | Structure (SMILES) | survival
45 | CCC(C(=O)Nc1cccc(Cl)c1C)n1nc(-c2ccc(C)cc2)ccc1=O (stereo unspecified) | 41% (active)
46 | CCc1ccc(NC(=O)CN2C(=O)C(c3ccc(F)cc3)=NC2(C)C)cc1 | 81%
47 | CCOc1ccc(NC(=O)c2cnn3c2NC(C)=C(C(=O)Nc2ccc(Cl)cc2)C3c2ccc(OC)c(OC)c2)cc1 (stereo unspecified) | 59%
48 | CCOc1ccc(CCNC(=O)c2cc3c(s2)-c2c(C)cccc2OC3)cc1 | 98%
49 | CC(C)(C)c1ccc(S(=O)(=O)N2CCC(c3ccncc3)CC2)cc1 | 109%
50 | Cc1nc(-c2ccc(S(=O)(=O)N3CCN(c4cccc(C(F)(F)F)c4)CC3)cc2)co1 | 67%
51 | CCc1nc2ccccc2n1CCCCOc1ccc(Cl)cc1 | -3% (active)
52 | CCOc1ccc(-c2cn3c(n2)sc2cc(C(=O)NCCC4=CCCCC4)ccc23)cc1 | 87%
53 | CCC(C)n1c(=O)c2sccc2n2c(CCCC(=O)N3CCN(c4ccccc4)CC3)nnc12 (stereo unspecified) | 89%
54 | COc1cc(NC(=O)CSc2nc3nc(C)c(Cc4ccccc4)c(C)n3n2)cc(OC)c1OC | 80%
55 | O=C(Cn1ncc2c3ccccc3n(Cc3cccc(Cl)c3)c2c1=O)NCc1cccs1 | 99%
56 | CCc1ccc(S(=O)(=O)c2nnn3c2nc(N2CCCC(C)C2)c2cc(Cl)ccc23)cc1 (stereo unspecified) | 63%
57 | COc1ccc(-c2cc(-c3ccccc3)nc(SCC(=O)Nc3ccccc3C)c2C#N)cc1 | 56% (active)
58 | O=C(Nc1cccs1)Nc1cc(C(F)(F)F)ccc1Cl | 11% (active)
59 | COc1ccc(CNc2oc(-c3ccc(COc4ccc(Cl)cc4)o3)nc2C#N)cc1 | 97%
60 | Cc1cccc(-n2c3c(cc(-c4nc(-c5ccc(Cl)cc5)cs4)c2=O)C(=O)CC(C)(C)C3)c1 | 62% (active)
61 | CCn1c(SCc2ccccc2F)nc(=O)c2c(C(=O)OC)cc(C3CC3)nc21 | 52% (active)
62 | O=C(Cc1ccc(F)cc1)NCCc1csc2nc(-c3ccc(Cl)cc3)nn12 | 95%
63 | COc1ccc(CCNC(=O)c2cc(=O)c3ccc(C)cc3o2)cc1OC | 62%
64 | Cc1ccc(C(=O)c2oc3ccccc3c2NC(=O)C(C)Oc2ccccc2Cl)cc1 (stereo unspecified) | 40% (active)
65 | NC(=O)c1ccc(-c2ccccc2)cc1C(N)=O | 66% (active)
66 | Cc1ccc(S(=O)(=O)c2cn(Cc3cccc(C)c3)c3cc4c(cc3c2=O)OCO4)cc1 | 101%

Row | Structure (SMILES) | survival
67 | Cc1ccccc1S(=O)(=O)Cc1ccc(C(=O)NCc2ccccc2Cl)o1 | 56%
68 | Cc1cc(C)cc(NC(=O)c2cccc3c2C(=O)N(C2CCCCC2)C3)c1 | 33% (active)
69 | CCC(Oc1ccccc1)C(=O)Nc1ccc2oc(-c3ccc(OC)cc3)nc2c1 (stereo unspecified) | 111%
70 | CCc1ccc(C2c3c(-c4cc(C)ccc4O)n[nH]c3C(=O)N2CCO)cc1 (stereo unspecified) | 61%
71 | Cc1nc(N2CCCC2)c2c(C(=O)N3CCN(c4cc(Cl)ccc4C)CC3)c(C)oc2n1 | 102%
72 | CCOc1cccc(CC(=O)NCc2ccc3c(c2)CCN3C(=O)c2cccc(C)c2)c1OCC | 54%
73 | COc1cccc(CNC(=O)Nc2ccc3c(c2)N(C)C(=O)c2ccccc2S3)c1 | 42% (active)
74 | Cc1ccc(NC(=O)N2CCN(c3cc(-c4noc(C)n4)ccc3C)CC2)c(C)c1 | 88%
75 | COc1cccc(C(=O)Nc2cccc(C(=O)OCc3cc(=O)n4nc(C(C)C)sc4n3)c2)c1 | 101%
76 | COc1cccc(NC(=O)CC2NCCNC2=O)c1 (stereo unspecified) | 84%
77 | O=C(Nc1ccc(Cl)cc1)c1cc2c(Cl)nc3ccccc3c2s1 | 94%
78 | CC(=O)c1cccc(NC(=O)c2oc3c(c2C)-c2nn(Cc4ccc(Cl)cc4)cc2CC3)c1 | 64%
79 | CCOCCc1nn2c(=O)cc(COC(=O)C(CC)c3ccccc3)nc2s1 (stereo unspecified) | 55%
80 | Cc1cc(N)c(O)cc1C | 61%
81 | NC(=O)c1cc(Cl)nc2ccccc12 | 81%
82 | CCN(C(=O)CSc1nc2ccccc2n1Cc1ccc(F)cc1Cl)c1ccccc1 | 77%
83 | CCn1cc(S(=O)(=O)c2ccc(OC)cc2)c(=O)c2cc(F)c(N3CCC(C)CC3)cc21 | 83%
84 | Cc1ccc(-c2ccc(=O)n(C(C)C(=O)Nc3ccccc3Cl)n2)cc1C (stereo unspecified) | 66%
85 | Cc1cccc(N2CCN(Cc3nnc(-c4cccc(Br)c4)o3)CC2)c1C | 72%
86 | CCOC(=O)N1CCc2c(sc(NCc3ccc(N(CC)CC)cc3)c2C(=O)Nc2cc(OC)ccc2OC)C1 | 71%

— PubChem BioAssay AID463173 (ICCB-Longwood Screening Facility, Harvard Medical School, 2010)
